Screening results: PubChem BioAssay, several laboratories
In the library only some 1.3% were active in any assay of this set; here they are far more common.
LRH-1 inv ag – inverse agonists of human LRH-1 (NR5A2) | HEK293T StAR-luciferase reporter, LRH-1 transfected, 24 h | inhibition, % at 3.6 µM | 0.13% of 360,000 active;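 active means inhibition above the mean inhibition of all tested compounds plus 3 SD, cut at about 73% in these data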;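 further: 0% = DMSO wells and 100% = reporter-only cells lacking LRH-1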
SRC1 inh – inhibitors of human steroid receptor coactivator 1 (SRC1). Q15788. HEK293 GAL4-SRC1 luciferase reporter, luminescence. inhibition, % at 3.6 µM. 0.12% of 360,000 active;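 active means inhibition above the campaign mean plus 3 SD, with each screening campaign given its own cutoff, cut at about 60% in these data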;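 further: 0% = DMSO treated cells and 100% = gossypol at 36 µM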
SRC3 inh – inhibits human SRC3 coactivator. Q9Y6Q9. HEK293 GAL4-SRC3 luciferase reporter, luminescence. inhibition, % at 3.6 µM. 0.17% of 360,000 active. AID 588352;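 active means inhibition above a per-campaign cutoff, the mean of all compounds plus 3 SD, cut at about 60% in these data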;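 further: 0% = DMSO-treated cells and 100% = gossypol-treated cells at 36 µM; higher means less SRC3-driven luciferase light from the GAL4 reporter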
NCOA2 inhibitor – human SRC2 (NCOA2) inhibition. Q15596. HEK293 GAL4-SRC2 luciferase reporter, luminescence. inhibition, % at 9 µM. 0.17% of 370,000 active;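 active means inhibition above the mean inhibition of all tested compounds plus 3 SD, set per campaign, cut at about 52% in these data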;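 further: 0% = DMSO treated cells and 100% = cells given Gossypol at 36 µM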
Gli-Sufu antag – antagonists of Gli-Sufu signaling; inhibition, % at 5 µM; 0.74% of 340,000 active; Sufu-KO-LIGHT fibroblasts, Gli luciferase reporter luminescence;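 active means inhibition above about 55%, limit read from the data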;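 further: 0% = DMSO-treated cells and 100% = wells with medium but no cells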
COUP-TFII inh – NR2F2 (human) inhibition, primary screen. P24468. AID 686940. HEK293T NGFI-A luciferase reporter, luminescence. 0.7% of 370,000 active. inhibition, % at 8.6 µM;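 active means inhibition above a per-plate cutoff, mean inhibition of test wells between control levels plus 3 SD, cut at about 38% in these data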;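 further: cells cotransfected with COUP-TFII expression vector driving the NGFI-A reporter; 0% = median of COUP-TF2 test wells and 100% = reporter-only cells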
Gli-Sufu confirm – confirmation of Gli-SUFU pathway antagonists; inhibition, % at 5 µM; 40% of 2,500 active; Sufu-KO-LIGHT cells, Gli luciferase reporter, luminescence; shares compounds with Gli-Sufu antag;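 active means mean inhibition at 5 µM reaching about 45%, limit read from the data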;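 further: plate controls were DMSO-treated cells for no effect and wells lacking cells for full effect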
Gli cytotox – counter-screen for Gli-SUFU antagonists: cytotoxicity | shares compounds with Gli-Sufu antag | Sufu-KO-LIGHT cells cytotoxicity, ATP luminescence | cytotoxicity, % at 5 µM | 32% of 2,500 active | AID 651994;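 active means mean cytotoxicity at 5 µM above about 25%, limit read from the data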;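 further: cells exposed to compound overnight for roughly 16 to 18 hours; plate controls were DMSO wells with cells for no effect and medium without cells for full effect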
Wnt3a counter – inhibits Wnt3a reporter, counter-screen for Gli-SUFU antagonists. shares compounds with Gli-Sufu antag. Wnt-LIGHT cells, Wnt3a-driven luciferase reporter, luminescence. inhibition, % at 6.25 µM. 20% of 2,500 active. AID 651995;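 active means mean inhibition above about 25%, limit read from the data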
Starred values were filed as active, the others as inactive; · = not tested or not shown.

SMILES | LRH-1 inv ag | SRC1 inh | SRC3 inh | NCOA2 inhibitor | Gli-Sufu antag | COUP-TFII inh | Gli-Sufu confirm | Gli cytotox | Wnt3a counter
Cc1ccc(S(=O)(=O)N2CCN(C(=O)C3CCN(c4ncnc5sc(C)c(C)c45)CC3)CC2)c(C)c1 | 17 | -11 | -1 | -12 | 67* | -3 | 60* | 6 | -42
COC(=O)C[C@H]1CC[C@H]2[C@H](COc3ccc(NS(=O)(=O)c4cccc(F)c4)cc3C(=O)N2C)O1 | · | · | · | -15 | · | -11 | · | · | ·
COc1ccc(Cc2nnc(N/N=C/c3ccc(O)cc3)[nH]c2=O)cc1OC | 6 | 22 | 69* | 53* | 82* | 17 | 85* | 29* | 73*
CC1CCN(Cc2c(C(=O)N/N=C/c3cc(Br)ccc3O)nnn2-c2nonc2N)CC1 | 8 | 41 | 68* | 17 | 86* | -10 | · | · | ·
COC(=O)[C@]12C[C@H](CC(=O)NCc3cccc(C(F)(F)F)c3)C(=O)N(Cc3ccc4c(c3)OCO4)C1=C[C@H](C(C)C)O[C@@H]2C1CC1 | · | · | · | -6 | · | -13 | · | · | ·
CN1CCC(=C2c3ccccc3Sc3ccccc32)CC1 | -14 | 2 | 1 | -7 | 56* | -12 | 33 | 37* | -43
O=C(NNC1CC(=O)N(c2ccc(Br)cc2)C1=O)c1cccs1 (stereo unspecified) | -14 | -7 | -10 | -10 | 2 | -31 | · | · | ·
Cn1nc(CC(=O)NCc2ccc(C(F)(F)F)cc2)c2ccccc2c1=O | 11 | -8 | 21 | -4 | 55* | 23 | 52* | 25* | 17
CCCn1c2c(c(=N)c3c1CCC3)CCC2 | 13 | -10 | 22 | 7 | 21 | 22 | · | · | ·
Cn1c(=O)c2c(nc(NCCO)n2CCc2ccccc2)n(C)c1=O | -4 | 13 | 22 | 16 | 15 | 21 | · | · | ·
COc1ccc(NC(=O)N(CCc2c(C)[nH]c3ccccc23)Cc2cccs2)cc1OC | · | · | · | -21 | · | -3 | · | · | ·
COc1ccc(CNC(=O)c2cccc3c(-c4ccc(F)c(F)c4)coc23)cc1OC | 19 | 18 | 15 | · | · | · | · | · | ·
CC(=O)NC(Cc1ccccc1C)C(=O)NC1CCN(C(=O)NCc2ccccc2)CC1 (stereo unspecified) | -7 | -11 | 10 | -38 | 58* | 2 | 22 | 2 | -2
CCOc1ccc(-n2c(SCC(=O)Nc3ccc(S(=O)(=O)Nc4nccs4)cc3)nnc2-c2ccco2)cc1 | · | · | · | -3 | · | -30 | · | · | ·
CN(CC(=O)Nc1ccc(F)cc1)C(=O)COC(=O)c1ccccc1 | -10 | -11 | 3 | -45 | 0 | 7 | · | · | ·
CC[n+]1c(/C=C/Nc2ccccc2)sc2ccccc21 | -12 | 9 | 6 | 20 | 68* | 19 | 81* | 37* | 30*
S=C(NCCc1ccccc1)Nc1ccc(Cl)cc1Cl | -20 | -14 | -1 | -17 | 65* | -2 | 13 | 10 | -30
COc1ccc(C(C(=O)NC2CCCCC2)N(C(=O)CCl)c2ccc(C)cc2)cc1 (stereo unspecified) | -13 | 27 | 56 | 38 | 86* | -9 | 33 | 29* | 15
Cc1ccc(/C=N/Nc2cccc(C(=O)O)c2)s1 | -160 | -153 | -116 | -64 | -164 | -59 | · | · | ·
O=C(OCC(=O)N1CCCC1)c1cc(=O)c2ccccc2o1 | 17 | 19 | 12 | 1 | 54 | -19 | 15 | 7 | -1
CCN(CC)C(=O)c1ccc(S(=O)(=O)N2CCC(c3nc4ccccc4s3)CC2)cc1 | -7 | 0 | 32 | 13 | 59* | 11 | 42 | 10 | 3
CC(NCC(O)COc1ccc(Br)cc1)c1ccccc1 (stereo unspecified) | -6 | 1 | 2 | -8 | 58* | -21 | 14 | 2 | -37
O=C(NC(CC1=CCCCC1)c1ccc2ccccc2c1)C(F)(F)F (stereo unspecified) | · | · | · | -35 | · | 7 | · | · | ·
CCN(CC)c1ccc2cc(-c3nc4ccccc4[nH]3)c(=O)oc2c1 | -42 | -35 | -31 | · | -58 | · | · | · | ·
CCCn1c(N)c(C(=O)CSc2nnc(-c3ccoc3C)n2C)c(=O)n(C)c1=O | 13 | 0 | -2 | 10 | 76* | 4 | 12 | 22 | -25
Cn1c(=O)c2[nH]c(SCC(=O)N3CCN(c4cccc(C(F)(F)F)c4)CC3)nc2n(C)c1=O | · | · | · | -10 | · | 7 | · | · | ·
